Bioassay records: PubChem, SRMLSC
Spn MK inh: blocks S. pneumoniae mevalonate kinase; inhibition, % at 10 µM; purified MK, PK/LDH-coupled NADH absorbance 340 nm; 0.48% of 65,000 active; AID 555;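 active = ranked among the strongest by inhibition in the single 10 µM screen, a fixed top-ranked set picked for dose follow-up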
NADH coupling: inhibition of NAD/NADH coupling enzymes, library profiling; coupled PK/LDH NADH assays, four targets; IC50, µM (series often up to 10 µM); 0.02% of 65,000 active; AID 774;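 active = single-dose screening hits from any of four coupled enzyme assays that gave an IC50 when retested across doses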;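 also: the DPM-DC format reads NADH fluorescence rather than 340 nm absorbance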
DPM-DC inhibit: S. pneumoniae DPM-DC inhibition; purified DPM-DC, PK/LDH coupled NADH fluorescence; calls only at 10 µM; 0.49% of 65,000 active; AID 556;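 active = the 320 compounds with the highest percent inhibition in the single-dose primary screen, excluding strongly autofluorescent ones, cut at about 32% in these data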;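 also: kinetic rate of NADH fluorescence loss reporting ADP formed by the decarboxylase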
Fluor 339 460: intrinsic fluorescence of library compounds, ex339/em460 – biochemical, MLSMR library, data from DPM-DC assay, artefact control, profiling panel; compound autofluorescence, ex339/em460 nm, NADH buffer; active compounds read high; 1 = no-compound wells, NADH background; fluorescence fold increase at 10 µM; 5.5% of 65,000 active; AID 709;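 active = at 10 µM, mean starting fluorescence two-fold or more over control wells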;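 also: signal is the first read of a kinetic run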
Spn PMK inh: inhibitors of Streptococcus pneumoniae phosphomevalonate kinase; 0.49% of 65,000 active; purified PMK, PK/LDH-coupled NADH absorbance 340 nm; inhibition, % at 10 µM;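 active = top-ranked compounds by inhibition in the single 10 µM screen, taking a fixed number of the strongest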
Abs 340nm: compound absorbs light at 340 nm; compound absorbance at 340 nm, fold over control; fold change at 10 µM; 65,000 tested, under 10 active; AID 708;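 active = at 10 µM dose, initial 340 nm absorbance at least 2 fold that of control wells; inactive = change under 2 fold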;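 also: initial absorbance extrapolated from kinetic A340 decline of NADH oxidation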
Of the large screens only hits and unclear results are named; the others gave an inactive call. The list is not random: actives were taken first. Their share in the collection is about 6.5%.

COCc1cc(C)nc(Nc2ccc(C)c(C)c2)c1C#N	none
CCN(CC)CCCN1C(=O)C(=O)/C(=C(/O)c2ccc3c(c2)CC(C)O3)C1c1cccnc1 (centres undefined)	none
CC(C)CNS(=O)(=O)c1ccccc1C(=O)N1CCCCC1	none
Fc1cccc2sc(N3CCOCC3)nc12	none
CCN1C(=O)c2ccccc2S(=O)c2ccc(C(=O)NCCCN3CCCC3=O)cc21 (centres undefined)	none
CC1Cc2ccccc2N1C(=O)CSc1nnnn1Cc1ccccc1 (centres undefined)	none
Nc1nc(N)c2nc(-c3ccccc3)c(N)nc2n1	Fluor 339 460 2.46 (not shown: DPM-DC inhibit)
CCOC(=O)N1CCN(C(=O)C2CCN(S(=O)(=O)N3CCCC3)CC2)CC1	Spn PMK inh 26
O=C(c1ccco1)N1CCN(c2ncnc3c(-c4ccccc4)nsc23)CC1	none
COc1ccc(CNC(=O)CCCCCn2c(SCC#N)nc3cc4c(cc3c2=O)OCO4)cc1	none
CCCN1CC=C2C(C#N)=C(N)C(C#N)(C#N)C(c3cccc(OC)c3OC)C2C1 (centres undefined)	Fluor 339 460 2.2
COc1ccc(-c2cc(C(F)(F)F)nc(SCC(=O)N3CCOCC3)n2)cc1OC	Fluor 339 460 2.4
COC(=O)Cc1c(C)c2ccc(OC(=O)c3ccco3)cc2oc1=O	Fluor 339 460 2.1 (not shown: DPM-DC inhibit)
CC1CCc2cc(F)ccc2N1C(=O)CSc1nnc(-c2cccs2)n1C (centres undefined)	none
CCCCCn1c(CN2CCN(c3cc(Cl)ccc3C)CC2)nc2c1c(=O)[nH]c(=O)n2C	none
CC(C)(C)OC(=O)N1CCCC1C(=O)NCCc1ccccc1 (centres undefined)	none
CCOC(=O)C1=C(C)Nc2nc(SC)nn2C1c1ccc(C(=O)OC)cc1 (centres undefined)	none
O=C(Oc1cccc(Br)c1)c1cccnc1	none
COCCNC(=O)C(c1ccc(C)o1)N(Cc1ccc(OC)cc1)C(=O)Cn1nnc2ccccc21 (centres undefined)	Spn PMK inh 25
Cc1nnc(SC(=O)N2c3ccccc3Sc3ccccc32)s1	none
CCOCCCNC(=O)C1CCN(S(=O)(=O)N2CC(C)CC(C)C2)CC1 (centres undefined)	Spn PMK inh 28
COc1ccc2c(c1)C1(C)CC(C)(C)N2C(=O)N1c1ccccc1 (centres undefined)	DPM-DC inhibit active
CCOC(=O)C1=C(C)NC(C)=C(C(=O)OCC)C1c1cc2ccc(C)cc2[nH]c1=O	DPM-DC inhibit active, Fluor 339 460 2.2
Cc1cc(C)c2c(=O)n(CC(=O)N3CCC(Cc4ccccc4)CC3)sc2n1	DPM-DC inhibit active
CC(C)OCCCn1c(=S)[nH]c2cc3c(cc2c1=O)OCO3	none
Cc1occc1C(=O)NC1CCCCCC1	none
O=C(Cc1ccccc1)N1CCCC(c2nc(-c3cccs3)no2)C1 (centres undefined)	none
CC(C)OCCCNC(=O)c1cc2c(s1)CS(=O)(=O)C2	none
O=c1c2cccc3c2c(nn1CN1CCOCC1)-c1ccccc1-3	Fluor 339 460 2.4
O=C(Cn1ncc2c(=O)oc3ccccc3c21)NC1CC1	none
O=S(=O)(c1ccc(F)cc1)N1CCC(N2CCCC2)CC1	Spn MK inh 50.0
CCc1ccc(NC(=O)c2cnc3scc(C)n3c2=O)cc1	DPM-DC inhibit active
COc1ccc2cc(CN(Cc3cccnc3)S(=O)(=O)c3ccccc3)c(=O)[nH]c2c1	Fluor 339 460 2
CCOC(=O)Cc1c(C)c2c(C)[nH]nc2oc1=O	none
Clc1c(CSc2nc3ccccc3o2)nc2ccccn12	none
COC(=O)C1=C(C)NC(C)=C(C(=O)OC)C1c1ccccc1[N+](=O)[O-]	none
O=C(NC1CCCC1)C(c1cccs1)N(CC1CCCO1)C(=O)Cc1cccs1 (centres undefined)	none
CCC(C)(C)n1nnnc1C(c1cccnc1)N1CCCc2ccccc21 (centres undefined)	Spn PMK inh 28
C=CCNC(=O)c1c(N)n(-c2cccc(S(N)(=O)=O)c2)c2nc3ccccc3nc12	Fluor 339 460 2.1 (not shown: DPM-DC inhibit)
COC(=O)C(CC(C)C)Oc1ccc2c(C)cc(=O)oc2c1 (centres undefined)	none
Cc1c(C(=O)NCC2CCCO2)oc2ccc3c(c12)C(=O)CC(C)(C)O3 (centres undefined)	Fluor 339 460 3
CCOC(=O)Cc1csc(NC(=O)CSc2ncnc3c2cnn3-c2ccccc2Cl)n1	none
C/C(N)=C(/C#N)C(=O)CSc1nnnn1-c1ccc(C)cc1C	none
NC(=O)c1oc2ccccc2c1NC(=O)c1nc2ccccc2s1	Fluor 339 460 2.6
O=C(O)C1CCC(=O)N1Cc1ccccc1Cl (centres undefined)	none
CCOC(=O)N1CCC(N2C(=O)c3ccccc3C2Nc2cc(C(=O)OC)cc(C(=O)OC)c2)CC1 (centres undefined)	Fluor 339 460 2.1 (not shown: DPM-DC inhibit)
Cc1ccc2nc(NC(=O)Cn3cc4c(n3)CCCCC4)sc2c1	none
COc1ccccc1NC(=O)C1=C(C)Nc2nc(-c3cccs3)nn2C1c1cccnc1 (centres undefined)	none
COc1cc2[nH]c3c(=O)n(CCN(C(C)C)C(C)C)cnc3c2cc1OC	Fluor 339 460 2.45 (not shown: DPM-DC inhibit)
CC1(C)OC(=O)C2(Cc3ccccc3N3CCCCC32)C(=O)O1 (centres undefined)	none
CS(=O)(=O)N(CC(=O)N1CCN(Cc2ccccc2)CC1)C1CCCCC1	none
CCn1cc(C2Nc3ccccc3C(=O)N2O)c(C)n1 (centres undefined)	none
CCc1cc(N2CCOCC2)cc2c1[nH]c1ccccc12	Fluor 339 460 3.95 (not shown: DPM-DC inhibit)
CCOC(=O)C(C)Oc1cccc2c(=O)n(CC(=O)N3CCN(C(=O)OCC)CC3)ccc12 (centres undefined)	none
O=c1[nH]c2ccccc2cc1-c1noc(-c2cccnc2)n1	Fluor 339 460 4.2 (not shown: DPM-DC inhibit)
Cc1ccc2c(c1)c1cccc3c1n2CCN3CCC(N)=O	Fluor 339 460 2.2 (not shown: DPM-DC inhibit)
COc1ccc2[nH]c(C)c(CN3CCCC(C)C3)c(=O)c2c1 (centres undefined)	Fluor 339 460 2.1
COc1ccc(CCN(Cc2cc3cc4c(cc3[nH]c2=O)OCO4)C(C)=O)cc1OC	Fluor 339 460 2.7
CCOC(=O)c1cc(C)n(-n2cnnc2)c1C	none
OC(COc1ccc2c(c1)CCC2)Cn1cnc2ccccc21 (centres undefined)	none
COc1ccccc1NC(=O)Nn1cnnc1	none
Brc1c(CSc2nc3ccccc3o2)nc2ncccn12	Fluor 339 460 5 (not shown: DPM-DC inhibit)
COc1ccc(-c2oc3ncnc(NCCCN4CCOCC4)c3c2-c2ccc(OC)cc2)cc1	Fluor 339 460 3.8 (not shown: DPM-DC inhibit)
Cc1noc2nc(-c3cccs3)cc(-c3nnc4n3CCCCC4)c12	Fluor 339 460 2.07 (not shown: DPM-DC inhibit)
CCCCN(CCCC)CCn1cnc2c([nH]c3ccc(OC)cc32)c1=O	Fluor 339 460 2.3 (not shown: DPM-DC inhibit)
Cc1ccc2nc(-c3ccccn3)cc(C(=O)NC3CCN(C)CC3)c2c1	Fluor 339 460 3
Cc1ccccc1-c1c(C)oc2cc(O)ccc2c1=O	Fluor 339 460 2.2 (not shown: DPM-DC inhibit)
COc1ccc(-c2cn3cccnc3n2)cc1NC(=O)c1ccc(Br)o1	Fluor 339 460 5.3 (not shown: DPM-DC inhibit)
